WT yeast gro inh: growth inhibition of WT yeast, mitochondrial fusion screen. AID 1362. inhibition, % at 10 µM. 2.1% of 190,000 active. mitochondrial fusion phenotypic screen, WT strain; in the data active means inhibition above about 58%; tested in S. cerevisiae
SKKanGAS inh: SKKanGAS growth inhibition. inhibition, % at 7.5 µM. S. pyogenes SKKanGAS, kanamycin growth, BacTiter-Glo, 6 h. 1.3% of 300,000 active;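 active means mean replicate score, as percent of positive control median, at least 50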;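 further: strain carries kanamycin resistance gene driven by streptokinase promoter and grows in 40 µg/ml kanamycin; loss of luminescence reflects streptokinase promoter inhibition or plain growth inhibition; 0% = median of DMSO wells and 100% = positive control at its reference dose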
Rtt109 Vps75: C. albicans Rtt109 histone acetyltransferase inhibition. Q5AAJ8. purified Rtt109/Vps75, ThioGlo CoA-SH fluorescence, 4 h. inhibition, % at 34.9 µM. 0.16% of 330,000 active. AID 540336;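 active means inhibition of at least 50% in every replicate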
Target sequence (Q5AAJ8 whole entry, looked up): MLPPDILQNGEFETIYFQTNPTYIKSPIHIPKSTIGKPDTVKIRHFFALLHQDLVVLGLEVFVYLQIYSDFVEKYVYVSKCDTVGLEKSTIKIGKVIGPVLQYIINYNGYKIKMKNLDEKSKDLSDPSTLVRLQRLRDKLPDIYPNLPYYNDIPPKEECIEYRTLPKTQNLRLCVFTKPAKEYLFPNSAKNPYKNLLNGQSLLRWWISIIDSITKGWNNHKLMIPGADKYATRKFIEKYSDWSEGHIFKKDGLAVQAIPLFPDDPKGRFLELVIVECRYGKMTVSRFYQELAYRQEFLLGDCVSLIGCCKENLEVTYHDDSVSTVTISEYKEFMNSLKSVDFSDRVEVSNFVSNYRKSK
TPT1 inh: inhibitors of Candida albicans tRNA 2'-phosphotransferase TPT1. recombinant caTPT1, FP RNA substrate dephosphorylation. inhibition, % at 5 µM. 0.81% of 300,000 active;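 active means inhibition above the mean of all tested compounds plus 3 SD, set per screening campaign, cut at about 24% in these data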;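 further: plate controls were DMSO alone for no effect and ferristatin control at 100 nM for full effect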
Platelet DG rel: modulates dense granule release in human platelets; human platelet-rich plasma, SFLLRN dense granule ATP release, luminescence; inhibition, %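 (compounds screened at 7.5 µM in platelet-rich plasma)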; 0.22% of 300,000 active; AID 1663;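 active means mean replicate score, as percent of positive control, at or above 50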
PHOSPHO1 inh: blocks human PHOSPHO1 phosphatase activity; inhibition, % at 13.3 µM; 1.1% of 290,000 active; Q8TCT1; AID 1565; recombinant PHOSPHO1, absorbance phosphatase assay; in the data active means inhibition above about 60%
Target sequence (Q8TCT1 whole entry, looked up): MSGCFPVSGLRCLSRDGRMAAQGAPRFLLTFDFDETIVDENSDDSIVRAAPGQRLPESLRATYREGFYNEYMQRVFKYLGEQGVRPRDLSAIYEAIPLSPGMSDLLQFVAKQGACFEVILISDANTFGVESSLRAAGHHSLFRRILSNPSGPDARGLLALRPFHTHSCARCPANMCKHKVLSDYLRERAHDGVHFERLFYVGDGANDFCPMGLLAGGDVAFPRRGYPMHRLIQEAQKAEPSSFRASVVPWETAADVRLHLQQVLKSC
An asterisk follows results filed as active; ? = inconclusive; / = not tested or not shown. An excerpt weighted towards active compounds, which were near 3.9% of everything screened.

SMILES | WT yeast gro inh | SKKanGAS inh | Rtt109 Vps75 | TPT1 inh | Platelet DG rel | PHOSPHO1 inh
CCOC(=O)CN(C(=O)CSc1nnnn1C)c1ccccc1 | / | / | -3 | / | / | /
COc1ccc(Cn2nc(-c3ccccc3)c(N3CCCCC3)cc2=O)cc1 | 71* | -1 | 8 | 0 | 8 | 49
CC(C)C(NC(=O)c1ccc2c(c1)OCO2)C(=O)N/N=C\c1ccco1 (stereo not drawn) | -15 | -1 | / | -1 | -3 | 65*
O=C1NC[C@H](Cc2ccc(O)cc2)N(CC2CCCCC2)C1=O | / | 1 | -8 | -2 | -2 | 25
COc1ccc(Cn2c(C3CCCCC3)nc3c(c(=O)c4ccccc4n3C)c2=O)cc1 | / | 70* | / | 0 | 3 | 36
CCOc1ccc(N2CSC3=C(C#N)C(c4ccco4)CC(=O)N3C2)cc1 (stereo not drawn) | -1 | 8 | -1 | 10 | 6 | 94*
COc1ccc(NS(=O)(=O)c2ccc(O)c(NC(=O)c3cc4c(C)nn(-c5ccc(F)cc5)c4s3)c2)cc1 | 11 | 109* | 2 | 1 | 0 | 2
NC(=O)CSc1nc2cc([N+](=O)[O-])ccc2n1-c1cccc(C(F)(F)F)c1 | -6 | -3 | -2 | 0 | 3 | -12
CC(OC(=O)c1cc(=O)c2cc(Cl)ccc2o1)C(=O)N1CCCC1 (stereo not drawn) | / | / | -1 | / | / | /
COC(=O)[C@@]1(Cc2ccc(OC)cc2)[C@H]2c3cc(C(=O)N4CCCC4)n(Cc4ccc(C)o4)c3C[C@H]2CN1C(=O)c1ccccc1 | 65* | / | / | / | / | 16
CSc1nc(N2CCN(CCO)CC2)c2sc3nc(-c4ccco4)c4c(c3c2n1)CCC4 | 93* | / | / | / | / | 23
COc1cccc(C(=O)O/N=C(\N)Cc2ccc(Cl)cc2)c1 | 68* | 5 | -4 | 2 | 13 | -2
O=C(NCC(c1ccco1)N1CCCC1)c1ccccc1Sc1ccc(C(F)(F)F)cc1[N+](=O)[O-] (stereo not drawn) | / | -2 | 8 | 0 | 1 | /
Cc1nn(C(C)C(=O)NC2C(=O)N3C(C(=O)O)=C(CSc4nnnn4C)CSC23)cc1Cl (stereo not drawn) | -15 | 100* | 1 | -1 | 3 | 11
Cc1[nH]c(-c2ccc(F)cc2)cc1C(=O)N1CCN(c2ccc(Cl)cc2)CC1 | / | 54* | -3 | / | 7 | 18
COc1cccc(SCc2noc(C(=O)NC(C)C)c2C(=O)NC(C)C)c1 | / | -7 | 6 | 0 | 2 | /
COc1cccc(/C=N/NC(=O)CSc2nnc(C)n2-c2ccccc2)c1O | 14 | 16 | 8 | -1 | 11 | 26
Cc1ccc2nc(NNC(=O)c3ccc4c(c3)OCCO4)sc2c1 | 4 | 3 | 22 | -2 | -44 | -16
C=CCc1ccc(O)c(-c2cc(CC=C)ccc2O)c1 | 74* | 17 | 0 | 0 | 4 | -12
S=c1[nH]nc(C2COc3ccccc3O2)o1 (stereo not drawn) | 7 | 3 | 3 | 3 | -39 | 96*
COc1cnc(-c2ccccn2)nc1Sc1ccccc1 | 59 | 91* | -19 | -5 | -3 | 8
COc1cc(/C=N/N(C)c2ccccc2)cc(Cl)c1O | 59* | 14 | 8 | 1 | -3 | 8
CCC(=O)NC(=S)NNC(=O)c1ccc(OC)cc1 | -26 | 10 | 12 | -2 | -7 | -11
Cc1c(C)c2c(OCC(=O)NC3CC3)cc3c(c2oc1=O)CCC(C)(C)O3 | / | -1 | -1 | 3 | 5 | 34
COC(=O)c1cc2c(ccn2-c2ccc(F)cc2)n1CC(=O)OC(C)C | -3 | 5 | -10 | -1 | 9 | 34
SMILES | WT yeast gro inh | SKKanGAS inh | Rtt109 Vps75 | TPT1 inh | Platelet DG rel | PHOSPHO1 inh
CCc1nnc(NC(=O)c2ccc(S(=O)(=O)N3CCCc4ccccc43)cc2)o1 | 70* | 86* | 9 | -1 | -1 | 24
CN1/C(=C/c2cccc[n+]2C)Sc2ccccc21 | / | 4 | 3 | 2 | -7 | 34
Cc1cccc(NC(=O)c2nc[nH]c2C(=O)N[C@@H](CC(C)C)C(=O)OCc2ccccc2)c1 | / | 92* | -1 | -3 | 3 | 11
COc1ccc(NC(=O)c2cc(F)cc(F)c2)cc1Cl | / | -11 | 3 | 1 | -7 | -8
c1ccc(CN(CCN2CCOCC2)Cc2ccccc2)cc1 | / | / | -1 | / | / | /
CC(=O)NC(c1ccc(C)cc1)c1cc([N+](=O)[O-])c2cccnc2c1O (stereo not drawn) | -14 | ? | 0 | 1 | -8 | -13
Cc1ccccc1S(=O)(=O)Cc1ccc(C(=O)NC2CCCCC2)o1 | / | -1 | 7 | 0 | -7 | 65*
COc1ccc(/C=C/c2c(-c3ccc(OC)cc3)sc3cc(OC)c(OC)cc23)cc1 | / | / | 10 | / | / | /
C/C(=N\NC(=O)c1cc2ccccc2cc1O)c1ccc(C)o1 | / | 62* | 8 | 4 | 22 | 33
COc1ccc(C2C=C(c3ccccc3)Nc3nnnn32)cc1 (stereo not drawn) | -3 | 4 | -76 | -2 | 1 | 13
S=c1[nH]ncn1/N=C/c1ccccc1 | / | -10 | -4 | -4 | 13 | 89*
Cc1ccccc1OCCCSc1nc2ccccc2[nH]1 | 62* | -17 | 11 | -2 | -4 | 1
O=S1(=O)CCOC[C@H](c2ccccc2)N1Cc1ccccc1F | / | 2 | 0 | -2 | 1 | -7
CN(NS(=O)(=O)c1ccc(Br)cc1)c1nc(C(F)(F)F)nc2ccccc12 | 77* | -2 | / | 2 | 4 | 4
Oc1ccc(C[C@H]2CNC(=S)N2CC2CCCN2C[C@H](Cc2ccccc2)N2C[C@H](Cc3ccc(O)cc3)N(CCc3ccccc3)C2=S)cc1 (stereo partly drawn) | / | / | 6 | / | / | /
COc1cccc(-c2nc(-c3ccccn3)no2)c1 | 79* | 9 | / | 0 | 26 | 37
Cc1cccc(-n2c(=O)c3c(n4cnnc24)-c2ccccc2CC32CCCCC2)c1 | 74* | 0 | 5 | -1 | -7 | 23
Cc1cc(NC(=S)N(Cc2ccc(Br)cc2)Cc2ccc(C(=O)O)cc2)ccc1Cl | 70* | 39 | 26 | 0 | 1 | -1
CN(CC(=O)NNC(=O)Cc1ccccc1F)S(=O)(=O)c1ccc(Cl)cc1 | / | 6 | -1 | -1 | 8 | /
O=[N+]([O-])c1ccc(-c2cn3nc(-c4ccccc4)c(-c4ccccc4)nc3n2)cc1 | / | 17 | / | 17 | 13 | 28
CCn1cc([N+](=O)[O-])c(C(=O)N2N=C(c3ccc4ccccc4c3)CC2c2ccccc2O)n1 (stereo not drawn) | 10 | 36 | 0 | -2 | 4 | -7
CCCC(=O)C1=C(O)C(c2cccc(Oc3ccccc3)c2)CCC1=O (stereo not drawn) | 67* | 29 | / | 3 | 3 | -5
CCc1ccc2c(c1)C1(NN=C(c3ccc(C)cc3)S1)C(=O)N2 (stereo not drawn) | 4 | 80* | 7 | 3 | 1 | 2
Cc1sc2c3ccsc3ccc2[n+]1C | 25 | -3 | 115* | 0 | -3 | 14
